The subject of assay [1] is Epidermal growth factor receptor (Homo sapiens), P00533 [T790M]. Conditions: at 1 µM.
Assay [2] relates to Epidermal growth factor receptor (Homo sapiens), P00533 [L858R,T790M]. The note with it: at 0.1 µM.
Assay [3] has the same test system. The note with it: at 1 µM.
The target of assay [4] is Ephrin type-A receptor 2 (Homo sapiens) (UniProt P29317). Conditions: at 0.1 µM.
Assay [5] has the same target. Conditions: at 1 µM.
In assay [6] the target is T1, Ephrin type-A receptor 3 (Homo sapiens) (UniProt P29320).
T1 sequence (whole entry): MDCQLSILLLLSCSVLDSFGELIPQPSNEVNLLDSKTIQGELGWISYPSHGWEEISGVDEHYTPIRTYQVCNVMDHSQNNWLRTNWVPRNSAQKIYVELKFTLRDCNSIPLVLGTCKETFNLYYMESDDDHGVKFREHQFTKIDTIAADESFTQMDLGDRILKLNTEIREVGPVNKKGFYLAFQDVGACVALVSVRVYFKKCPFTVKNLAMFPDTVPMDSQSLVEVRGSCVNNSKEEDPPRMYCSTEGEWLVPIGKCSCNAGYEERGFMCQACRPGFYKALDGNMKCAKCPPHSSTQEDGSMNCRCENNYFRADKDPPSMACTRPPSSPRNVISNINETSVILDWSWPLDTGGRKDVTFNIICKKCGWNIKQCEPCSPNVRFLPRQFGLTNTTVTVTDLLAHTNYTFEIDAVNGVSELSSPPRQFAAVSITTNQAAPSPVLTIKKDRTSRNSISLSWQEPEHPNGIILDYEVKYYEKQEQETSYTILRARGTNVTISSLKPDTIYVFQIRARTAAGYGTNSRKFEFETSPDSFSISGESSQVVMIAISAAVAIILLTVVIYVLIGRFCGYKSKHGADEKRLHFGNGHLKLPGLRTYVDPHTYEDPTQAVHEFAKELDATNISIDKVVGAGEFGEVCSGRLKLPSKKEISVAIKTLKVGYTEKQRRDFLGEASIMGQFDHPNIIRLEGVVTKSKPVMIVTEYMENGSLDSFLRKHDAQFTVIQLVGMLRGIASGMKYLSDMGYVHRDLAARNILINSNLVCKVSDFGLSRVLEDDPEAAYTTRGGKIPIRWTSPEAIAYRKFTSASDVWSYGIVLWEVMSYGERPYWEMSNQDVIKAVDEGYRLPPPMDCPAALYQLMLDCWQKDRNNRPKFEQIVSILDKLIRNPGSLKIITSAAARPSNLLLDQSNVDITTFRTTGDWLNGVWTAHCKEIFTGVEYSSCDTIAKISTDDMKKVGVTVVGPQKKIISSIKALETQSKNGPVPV
Conditions: at 0.1 µM.

The target in assay [7] is T1, Ephrin type-A receptor 3 (Homo sapiens). The note with it: at 1 µM.
Assay [8] concerns the target Ephrin type-A receptor 4 (Homo sapiens) (UniProt P54764). Conditions: at 0.1 µM.
For assay [9] the target is unchanged. The note with it: at 1 µM.
In assay [10] the target is T2, Ephrin type-B receptor 2 (Homo sapiens) (UniProt P29323).
T2 sequence (whole entry): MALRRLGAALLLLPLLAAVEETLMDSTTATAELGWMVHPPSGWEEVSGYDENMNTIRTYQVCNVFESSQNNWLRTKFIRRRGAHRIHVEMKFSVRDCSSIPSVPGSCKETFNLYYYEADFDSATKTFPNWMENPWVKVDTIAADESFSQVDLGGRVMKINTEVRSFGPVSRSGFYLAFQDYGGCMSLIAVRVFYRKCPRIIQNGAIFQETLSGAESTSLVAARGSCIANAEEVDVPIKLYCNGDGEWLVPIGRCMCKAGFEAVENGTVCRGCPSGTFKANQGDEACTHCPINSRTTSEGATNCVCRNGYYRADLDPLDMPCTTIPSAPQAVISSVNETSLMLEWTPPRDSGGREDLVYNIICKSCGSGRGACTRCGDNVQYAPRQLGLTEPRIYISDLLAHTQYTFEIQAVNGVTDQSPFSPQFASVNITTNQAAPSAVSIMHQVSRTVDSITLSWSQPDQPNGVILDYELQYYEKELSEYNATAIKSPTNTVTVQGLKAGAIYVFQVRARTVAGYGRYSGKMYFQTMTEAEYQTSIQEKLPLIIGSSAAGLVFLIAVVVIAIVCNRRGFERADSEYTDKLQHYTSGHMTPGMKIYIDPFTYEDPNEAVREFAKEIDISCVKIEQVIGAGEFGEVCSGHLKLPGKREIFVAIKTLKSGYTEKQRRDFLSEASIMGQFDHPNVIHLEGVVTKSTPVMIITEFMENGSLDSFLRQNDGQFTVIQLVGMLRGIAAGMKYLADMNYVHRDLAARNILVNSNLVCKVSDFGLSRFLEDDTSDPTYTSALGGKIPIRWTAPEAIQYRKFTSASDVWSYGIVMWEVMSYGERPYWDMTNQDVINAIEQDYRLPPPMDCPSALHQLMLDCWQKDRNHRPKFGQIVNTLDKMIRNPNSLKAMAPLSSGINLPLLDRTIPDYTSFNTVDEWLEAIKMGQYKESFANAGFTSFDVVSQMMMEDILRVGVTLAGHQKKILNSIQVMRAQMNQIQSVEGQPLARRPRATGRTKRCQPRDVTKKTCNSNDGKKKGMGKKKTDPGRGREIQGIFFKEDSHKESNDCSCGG
The note with it: at 0.1 µM.

The target of assay [11] is T2, Ephrin type-B receptor 2 (Homo sapiens). The note with it: at 1 µM.
Assay [12] addresses T3, Ephrin type-B receptor 3 (Homo sapiens) (UniProt P54753).
T3 sequence (whole entry): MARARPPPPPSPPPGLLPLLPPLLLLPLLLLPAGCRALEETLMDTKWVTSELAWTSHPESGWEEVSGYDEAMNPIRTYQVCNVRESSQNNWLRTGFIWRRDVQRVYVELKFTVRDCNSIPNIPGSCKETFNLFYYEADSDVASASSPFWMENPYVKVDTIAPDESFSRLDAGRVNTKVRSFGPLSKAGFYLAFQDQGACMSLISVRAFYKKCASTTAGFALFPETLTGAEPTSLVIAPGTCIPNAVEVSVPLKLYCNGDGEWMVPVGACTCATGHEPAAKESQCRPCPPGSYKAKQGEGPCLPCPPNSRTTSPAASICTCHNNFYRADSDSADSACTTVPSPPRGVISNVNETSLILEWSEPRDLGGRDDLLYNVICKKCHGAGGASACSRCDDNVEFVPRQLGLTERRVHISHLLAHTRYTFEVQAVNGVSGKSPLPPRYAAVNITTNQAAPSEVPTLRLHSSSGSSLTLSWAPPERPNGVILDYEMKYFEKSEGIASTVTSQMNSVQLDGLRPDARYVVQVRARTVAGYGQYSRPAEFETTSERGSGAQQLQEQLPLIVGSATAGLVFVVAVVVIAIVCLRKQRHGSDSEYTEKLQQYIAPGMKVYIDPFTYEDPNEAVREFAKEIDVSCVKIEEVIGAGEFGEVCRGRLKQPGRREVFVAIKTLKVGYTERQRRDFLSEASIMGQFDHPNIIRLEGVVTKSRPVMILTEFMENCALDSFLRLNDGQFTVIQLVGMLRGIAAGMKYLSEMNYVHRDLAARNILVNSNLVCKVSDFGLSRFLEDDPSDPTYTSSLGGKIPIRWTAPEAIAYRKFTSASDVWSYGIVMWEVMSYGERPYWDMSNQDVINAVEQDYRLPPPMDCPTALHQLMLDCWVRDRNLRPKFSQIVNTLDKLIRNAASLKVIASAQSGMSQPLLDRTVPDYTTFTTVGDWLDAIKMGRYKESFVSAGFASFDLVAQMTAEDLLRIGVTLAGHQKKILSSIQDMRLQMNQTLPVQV
The note with it: at 0.1 µM.

Assay [13] addresses T3, Ephrin type-B receptor 3 (Homo sapiens). Conditions: at 1 µM.
The target of assay [14] is T4, Ephrin type-B receptor 4 (Homo sapiens) (UniProt P54760).
T4 sequence (whole entry): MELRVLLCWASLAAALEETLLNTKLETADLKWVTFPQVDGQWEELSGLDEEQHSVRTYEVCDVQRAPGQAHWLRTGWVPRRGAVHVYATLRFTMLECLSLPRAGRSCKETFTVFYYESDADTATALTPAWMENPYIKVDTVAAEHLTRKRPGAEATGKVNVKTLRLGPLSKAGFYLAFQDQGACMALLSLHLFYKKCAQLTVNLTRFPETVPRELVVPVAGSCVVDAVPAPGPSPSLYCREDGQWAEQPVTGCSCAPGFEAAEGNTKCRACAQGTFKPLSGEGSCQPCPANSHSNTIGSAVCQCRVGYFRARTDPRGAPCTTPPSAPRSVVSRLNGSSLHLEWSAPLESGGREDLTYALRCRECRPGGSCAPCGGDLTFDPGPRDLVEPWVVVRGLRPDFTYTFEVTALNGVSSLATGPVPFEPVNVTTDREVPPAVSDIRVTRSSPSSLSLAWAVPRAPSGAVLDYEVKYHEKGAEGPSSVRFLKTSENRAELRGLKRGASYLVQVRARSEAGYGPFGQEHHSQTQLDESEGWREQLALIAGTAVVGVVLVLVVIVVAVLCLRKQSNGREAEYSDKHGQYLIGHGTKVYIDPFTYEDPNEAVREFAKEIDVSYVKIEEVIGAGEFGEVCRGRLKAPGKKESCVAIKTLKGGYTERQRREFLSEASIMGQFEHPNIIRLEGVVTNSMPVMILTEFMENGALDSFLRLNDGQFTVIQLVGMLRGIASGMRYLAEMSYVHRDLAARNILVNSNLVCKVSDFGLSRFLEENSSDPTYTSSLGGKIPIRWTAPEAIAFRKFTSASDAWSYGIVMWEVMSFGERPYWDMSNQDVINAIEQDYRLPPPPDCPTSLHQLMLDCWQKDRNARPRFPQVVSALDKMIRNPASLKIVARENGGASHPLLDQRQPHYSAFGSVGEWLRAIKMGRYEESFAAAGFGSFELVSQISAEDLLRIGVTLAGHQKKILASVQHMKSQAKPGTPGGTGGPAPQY
The note with it: at 0.1 µM.

Assay [15] concerns the target T4, Ephrin type-B receptor 4 (Homo sapiens). The note with it: at 1 µM.
The target in assay [16] is Receptor tyrosine-protein kinase erbB-2 (Homo sapiens) (UniProt P04626). The note with it: at 0.1 µM.
Assay [17] has the same target. The note with it: at 1 µM.
For assay [18], the target named is Receptor tyrosine-protein kinase erbB-4 (Homo sapiens) (UniProt Q15303). The note with it: at 0.1 µM.
The target is the same in assay [19]. Conditions: at 1 µM.
Assay [20] deals with Tyrosine-protein kinase Fer (Homo sapiens) (UniProt P16591). Conditions: at 0.1 µM.
Chain of Tyrosine-protein kinase Fer (Homo sapiens) (P16591 whole entry, looked up): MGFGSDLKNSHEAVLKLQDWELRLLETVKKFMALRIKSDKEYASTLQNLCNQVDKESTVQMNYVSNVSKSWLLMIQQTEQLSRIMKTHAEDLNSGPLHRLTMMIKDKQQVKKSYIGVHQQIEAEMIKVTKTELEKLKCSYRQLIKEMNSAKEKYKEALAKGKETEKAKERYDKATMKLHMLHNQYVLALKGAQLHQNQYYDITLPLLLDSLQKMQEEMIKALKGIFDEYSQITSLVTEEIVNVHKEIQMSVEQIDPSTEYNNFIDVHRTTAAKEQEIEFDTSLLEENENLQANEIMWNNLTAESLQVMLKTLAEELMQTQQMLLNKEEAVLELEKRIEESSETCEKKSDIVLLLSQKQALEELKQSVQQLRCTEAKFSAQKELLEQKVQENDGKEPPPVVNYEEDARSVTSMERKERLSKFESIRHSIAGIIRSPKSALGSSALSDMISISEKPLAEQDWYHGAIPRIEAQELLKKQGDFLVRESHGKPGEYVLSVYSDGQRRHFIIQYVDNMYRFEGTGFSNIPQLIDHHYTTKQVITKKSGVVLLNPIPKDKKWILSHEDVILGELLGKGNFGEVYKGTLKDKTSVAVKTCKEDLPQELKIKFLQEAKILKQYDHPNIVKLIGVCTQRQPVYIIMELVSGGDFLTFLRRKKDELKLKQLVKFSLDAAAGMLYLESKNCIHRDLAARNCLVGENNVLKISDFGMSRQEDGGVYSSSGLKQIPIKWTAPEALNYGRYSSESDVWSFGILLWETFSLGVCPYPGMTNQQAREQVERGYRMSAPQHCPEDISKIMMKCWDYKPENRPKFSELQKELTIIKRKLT

Chain of Ephrin type-A receptor 4 (Homo sapiens) (P54764 whole entry): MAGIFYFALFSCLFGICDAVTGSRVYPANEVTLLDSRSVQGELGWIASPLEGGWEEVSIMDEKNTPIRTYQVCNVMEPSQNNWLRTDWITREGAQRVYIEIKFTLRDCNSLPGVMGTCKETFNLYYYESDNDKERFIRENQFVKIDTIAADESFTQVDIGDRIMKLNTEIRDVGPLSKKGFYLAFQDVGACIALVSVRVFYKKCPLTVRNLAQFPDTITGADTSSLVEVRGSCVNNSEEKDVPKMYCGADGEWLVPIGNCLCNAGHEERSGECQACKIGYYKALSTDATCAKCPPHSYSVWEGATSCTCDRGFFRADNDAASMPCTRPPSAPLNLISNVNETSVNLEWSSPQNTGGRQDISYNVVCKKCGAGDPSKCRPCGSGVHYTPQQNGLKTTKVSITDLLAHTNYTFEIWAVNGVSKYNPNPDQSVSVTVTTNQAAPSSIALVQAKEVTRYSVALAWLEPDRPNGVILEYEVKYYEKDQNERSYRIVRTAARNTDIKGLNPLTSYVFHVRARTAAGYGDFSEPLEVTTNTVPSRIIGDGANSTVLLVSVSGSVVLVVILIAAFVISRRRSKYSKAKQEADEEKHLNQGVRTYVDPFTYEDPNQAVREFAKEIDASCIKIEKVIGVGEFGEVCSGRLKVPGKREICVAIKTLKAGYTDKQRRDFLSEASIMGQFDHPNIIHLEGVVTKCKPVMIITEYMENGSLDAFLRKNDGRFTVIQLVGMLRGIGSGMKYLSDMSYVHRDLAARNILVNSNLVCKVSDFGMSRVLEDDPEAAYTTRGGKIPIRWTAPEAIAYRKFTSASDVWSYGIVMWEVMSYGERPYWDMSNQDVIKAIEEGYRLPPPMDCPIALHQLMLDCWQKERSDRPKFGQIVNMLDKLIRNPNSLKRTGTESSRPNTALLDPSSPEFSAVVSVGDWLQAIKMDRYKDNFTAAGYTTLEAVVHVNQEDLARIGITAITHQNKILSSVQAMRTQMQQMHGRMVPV
Chain of Receptor tyrosine-protein kinase erbB-2 (Homo sapiens) (P04626 whole entry): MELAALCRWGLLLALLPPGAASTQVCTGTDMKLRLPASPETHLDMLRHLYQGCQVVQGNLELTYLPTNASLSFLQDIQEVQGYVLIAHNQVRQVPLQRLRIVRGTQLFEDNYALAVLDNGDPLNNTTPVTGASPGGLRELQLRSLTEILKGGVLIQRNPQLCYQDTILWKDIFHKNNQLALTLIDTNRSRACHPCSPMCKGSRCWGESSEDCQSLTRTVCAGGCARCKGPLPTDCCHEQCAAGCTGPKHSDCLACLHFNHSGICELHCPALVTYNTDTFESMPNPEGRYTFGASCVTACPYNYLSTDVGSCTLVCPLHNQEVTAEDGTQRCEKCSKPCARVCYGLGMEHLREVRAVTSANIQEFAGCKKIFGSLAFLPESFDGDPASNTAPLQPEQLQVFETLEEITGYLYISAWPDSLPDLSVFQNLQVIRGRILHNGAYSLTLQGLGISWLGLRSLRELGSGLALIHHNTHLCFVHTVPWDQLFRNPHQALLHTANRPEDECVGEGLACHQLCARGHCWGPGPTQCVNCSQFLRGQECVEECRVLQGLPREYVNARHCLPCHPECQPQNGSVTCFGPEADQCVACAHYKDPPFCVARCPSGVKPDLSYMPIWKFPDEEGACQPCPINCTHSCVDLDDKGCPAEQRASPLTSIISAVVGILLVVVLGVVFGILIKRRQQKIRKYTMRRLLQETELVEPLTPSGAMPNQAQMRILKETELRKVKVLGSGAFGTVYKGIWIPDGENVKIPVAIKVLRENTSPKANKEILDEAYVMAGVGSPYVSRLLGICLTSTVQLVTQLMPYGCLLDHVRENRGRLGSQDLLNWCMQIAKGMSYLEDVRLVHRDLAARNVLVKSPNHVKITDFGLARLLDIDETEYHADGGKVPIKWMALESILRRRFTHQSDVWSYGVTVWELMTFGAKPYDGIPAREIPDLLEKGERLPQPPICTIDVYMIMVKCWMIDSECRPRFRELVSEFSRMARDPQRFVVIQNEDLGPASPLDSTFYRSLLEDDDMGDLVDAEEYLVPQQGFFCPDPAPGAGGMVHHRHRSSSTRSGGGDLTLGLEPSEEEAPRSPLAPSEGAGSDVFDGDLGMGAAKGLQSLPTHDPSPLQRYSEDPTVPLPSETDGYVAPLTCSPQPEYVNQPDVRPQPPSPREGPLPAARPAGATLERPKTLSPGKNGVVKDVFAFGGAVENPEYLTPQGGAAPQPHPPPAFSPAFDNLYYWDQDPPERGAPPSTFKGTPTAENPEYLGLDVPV
Chain of Epidermal growth factor receptor (Homo sapiens), P00533 [T790M] (P00533 whole entry T790M): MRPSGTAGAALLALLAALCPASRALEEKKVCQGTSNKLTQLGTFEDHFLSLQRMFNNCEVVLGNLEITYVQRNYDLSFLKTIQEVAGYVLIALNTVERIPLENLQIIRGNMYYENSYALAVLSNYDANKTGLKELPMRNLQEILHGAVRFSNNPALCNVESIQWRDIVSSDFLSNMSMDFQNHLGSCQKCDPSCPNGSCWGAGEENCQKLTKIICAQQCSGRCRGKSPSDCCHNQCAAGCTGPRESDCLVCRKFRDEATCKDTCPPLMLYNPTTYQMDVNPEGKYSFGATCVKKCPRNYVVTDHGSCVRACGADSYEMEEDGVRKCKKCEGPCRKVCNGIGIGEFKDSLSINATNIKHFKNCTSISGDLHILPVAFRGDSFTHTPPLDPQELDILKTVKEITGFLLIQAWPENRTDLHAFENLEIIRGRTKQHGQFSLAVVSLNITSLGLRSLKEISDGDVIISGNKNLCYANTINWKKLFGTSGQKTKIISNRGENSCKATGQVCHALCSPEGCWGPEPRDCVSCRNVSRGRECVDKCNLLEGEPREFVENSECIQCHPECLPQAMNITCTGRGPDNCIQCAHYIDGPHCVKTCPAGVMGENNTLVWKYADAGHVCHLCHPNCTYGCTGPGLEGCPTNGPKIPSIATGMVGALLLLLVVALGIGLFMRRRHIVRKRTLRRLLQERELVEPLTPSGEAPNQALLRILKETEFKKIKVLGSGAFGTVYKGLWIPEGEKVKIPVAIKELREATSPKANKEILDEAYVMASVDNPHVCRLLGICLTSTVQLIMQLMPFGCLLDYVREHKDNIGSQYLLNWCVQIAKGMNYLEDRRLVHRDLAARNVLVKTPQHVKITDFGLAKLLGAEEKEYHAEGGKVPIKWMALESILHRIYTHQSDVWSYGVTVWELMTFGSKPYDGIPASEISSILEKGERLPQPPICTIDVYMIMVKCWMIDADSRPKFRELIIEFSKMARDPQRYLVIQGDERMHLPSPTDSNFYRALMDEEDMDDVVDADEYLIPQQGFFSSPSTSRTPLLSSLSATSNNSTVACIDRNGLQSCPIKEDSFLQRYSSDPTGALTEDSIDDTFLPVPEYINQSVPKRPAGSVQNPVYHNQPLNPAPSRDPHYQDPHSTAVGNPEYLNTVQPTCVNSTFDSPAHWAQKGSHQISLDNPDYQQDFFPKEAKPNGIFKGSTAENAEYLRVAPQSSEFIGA

As a reminder, the inhibition is the change of the read-out against control, counted positive when it falls. In the case of `NS(=O)(=O)c1ccc(N/N=C2\C(=O)Nc3ccc(C(=O)NCCCn4ccnc4)cc32)cc1`, the inhibition in [1] came out at 5.05%; in assay [2] it was 1.54%; in assay [3] it was 4.72%; in assay [4], 0.32%; in assay [5] it was 2.41%; in assay [6], 1.95%. Besides, the inhibition in assay [7] was determined as 4.65%; in [8] it was 9.78%; in assay [9], 18.2%; in assay [10], 5.33%; in assay [11], 13.3%; in [12], 5.75%. For the same compound, the inhibition stood at 4.37% in assay [13]; 1.61% in assay [14]; 5.27% in assay [15]; 4.39% in assay [16]; 5.69% in [17]; 8.45% in assay [18]. Further, the inhibition in assay [19] was determined as 14.6%.
Consider `CN(C)CCCNc1nccc(-c2c(-c3ccc(F)cc3)nn3cc(C(F)(F)F)ccc23)n1`, for which the inhibition is -0.54% in assay [1]; 0.09% in assay [2]; 1.55% in assay [3]; -2.91% in assay [4]; -2.04% in assay [5]; 0.03% in assay [6]. The inhibition amounted to 1.47% in [7]; 7% in [8]; 9% in assay [9]; 8.88% in assay [10]; 19.7% in assay [11]; 0.41% in assay [12]. Further, the inhibition in [13] is -0.85%; in assay [14], -2.73%; in [15], 0.9%; in [16] it was 0.46%; in [17] it was -1.57%; in assay [18], 0.88%. In addition, the inhibition in [19] was -0.51%; in [20], 1.94%.
As for `C/C(Nc1ccc(S(N)(=O)=O)cc1)=C1/C(=O)Nc2ccccc21`, the inhibition in assay [1] is 0.03%; in assay [2], -0.46%; in assay [3], -1.66%; in assay [4], -4.14%; in assay [5] it was -3.36%; in [6] it was -8.6%. Besides, the inhibition in assay [7] is -1.74%; in assay [8] it was -4.44%; in [9] it was -2.02%; in assay [10], -3.98%; in [11], -0.51%; in [12], -3.87%. Besides, the inhibition in [13] is -3.57%; in assay [14], -2.17%; in [15] it was -2.22%; in assay [16], -3.56%; in assay [17] it was -3.5%; in assay [18], -5.37%. Also, the inhibition in [19] was -8.14%; in [20], 0.46%.
Turning to `COc1cc(C)c(N(C)C(=O)CN(C)C)cc1Nc1nc(Nc2cccc(F)c2C(N)=O)c2cc[nH]c2n1`, the inhibition in assay [1] was 1.09%; in [2] it was -0.19%; in assay [3], 1.92%; in [4], -2.68%; in [5], -4.61%; in [6], -1.1%. Moreover, the inhibition in assay [7] is -3.2%; in assay [8], 3.77%; in assay [9], -1.31%; in assay [10] it was 2.81%; in assay [11], 4.5%; in assay [12], -1.17%. The inhibition in assay [13] was -3.39%; in assay [14], -2.25%; in assay [15], -3.91%; in assay [16], -0.03%; in assay [17], -3.53%; in assay [18] it was 4.41%. Further, the values for the inhibition in [19] and in assay [20] were 4.97% and 9.81%, respectively.

The values are drawn from ChEMBL document CHEMBL1961873, “Compounds: GSK PKIS; Assays: Nanosyn kinase panel” (2012).
